Among the data in PubChem BioAssay (NCI) are growth inhibition values, retold here.

Structures are written as SMILES. This is part of a sample that, as a whole, favours compounds with a hit. Of some 79,000 tested, about 15% had one in any assay. Values without a mark were called inactive. Calls of active or inactive are those of the source. Cut-off read from the data, not from the text of the source: active = growth inhibition above about 70%; inactive = the rest.

The nature of the first assay: NCI Yeast Anticancer Drug Screen. Data for the rad14 strain (AID 159).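 Note: 0% = growth of vehicle-treated control cultures.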 As to conditions: S. cerevisiae rad14 strain growth inhibition; at 100.0 µM; active compounds read high. Put shortly:
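Yeast cells carrying a defined DNA-repair defect were exposed to compounds, and growth inhibition was calculated relative to vehicle-treated control cultures.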
For `CN(C)CC(CN(C)C)C(=O)/C=C/c1ccc(Cl)cc1Cl`, the growth inhibition is 97% (active).
Regarding `c1ccc2c(c1)ccn2CCc1c[nH]c2ccccc12`, the growth inhibition was 97% (active).
For `Cc1ccccc1NC(=O)c1c(C)oc2c1C(=O)c1ccccc1C2=O`, the growth inhibition was 93% (active).
Still for that read-out and setting: then `CC(C)OC(=O)NNc1c(Cl)cc(Cl)cc1Cl`, with 7%.
In the case of `COc1ccc2c(c1)CCCC(Br)C2=O` (stereo unspecified), the growth inhibition was 98% (active).
Same read-out and setting: next, `CCC(OC(C)=O)C1CC(C(C)C)CCC1C` (stereo unspecified): 99% (active); `c1ccc(-c2cc(C3CO3)c3ccccc3n2)cc1` (stereo unspecified): 97% (active).
Regarding `COc1ccc(/C=C2\SC(=S)N(/C=C3\C(=O)N(c4ccccc4)N=C3C)C2=O)cc1OC`, the growth inhibition was 74% (active).
Consider `CC1=CC(=C(c2ccc(N)c(C)c2)c2ccc(N)c(C)c2)C=CC1=N`, for which the growth inhibition was 97% (active).
As to `CC1C(c2ccccc2)SC(=N)N1C` (stereo unspecified), the growth inhibition is 2%.
Consider `C=CC(C)(C)N1C(=O)C(C(C)=O)=C(O)C1Cc1c[nH]c2ccccc12` (stereo unspecified), for which the growth inhibition was 95% (active).
Still for that read-out and setting: then `O=C1c2cccc3cccc(c23)C(=O)N1CCNCCN1C(=O)c2cccc3cccc(c23)C1=O`, with 4%.
In the case of `COC(=O)C(Cc1c[nH]c2ccccc12)N1CN(C)c2ccccc2C1=O` (stereo unspecified), the growth inhibition was 99% (active).
Take `O=C(/N=N/C(=O)Oc1ccccc1)Oc1ccccc1`: the growth inhibition was 5%.
On to `COc1cc([C@@H]2c3cc4c(cc3[C@@H](NC(=O)NO)[C@H]3COC(=O)[C@H]23)OCO4)cc(OC)c1O`, for which the growth inhibition was 8%.
Turning to `CC1(C)CC(=O)C(/C=N/c2nc(-c3ccc(Br)cc3)cs2)=C(O)C1`, the growth inhibition was 98% (active).
With `CCOC(=O)/C(=C/c1cccc(Cl)c1)N(CC)CC`, the growth inhibition is 93% (active).
In the case of `O=S(=O)(NC1CCCC(c2ccccc2)C1)c1ccccc1` (stereo unspecified), the growth inhibition was 96% (active).
For the compound `COc1ccc2nc3cccc([N+](=O)[O-])c3c(NCCCCCC(=O)O)c2c1`, the growth inhibition is 99% (active).
On to `CCO/C=C1\SC(=S)N(c2ccc(OCC)cc2)C1=O`, for which the growth inhibition is 8%.
With `COC(=O)c1ccccc1N=NNc1cccc(SC)c1`, the growth inhibition was 87% (active).
For the compound `CC1=NN(C(=O)c2ccccc2O)C(=O)/C1=C/c1ccco1`, the growth inhibition was 96% (active).
Take `COc1ccccc1NC(=O)c1ccc(Cl)cc1`: the growth inhibition is 0%.
As for `CC(C)=CCC/C(C)=C/CN1C(=O)C=CC1=O`, the growth inhibition was 100% (active).
As to `O=C1CSC(c2ccccc2)N1c1ccc(-c2ccc(-n3c(-c4ccccc4)nc4ccccc4c3=O)cc2)cc1` (stereo unspecified), the growth inhibition was 44%.
As for `N#CC1OB(O)c2ccccc21` (stereo unspecified), the growth inhibition was 1%.
On to `Brc1ccc(B2Nc3ccccc3N2)cc1`, for which the growth inhibition is 63%.
On the same count and under the same terms, next, `CCOP(=O)(OCC)/C(C#N)=C/c1cccc(Oc2ccccc2)c1`: 96% (active).

A further assay can be described thus: NCI Yeast Anticancer Drug Screen. Data for the sgs1 mgt1 strain (AID 161).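 Note: 0% = growth of cultures given vehicle only.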 As to conditions: S. cerevisiae sgs1 mgt1 strain, at 5.0 µM (retest, dose inferred, filed as 0.5), active compounds read high. In a few lines: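 Yeast cells carrying a defined DNA-repair defect were exposed to test compounds. Growth inhibition was measured relative to vehicle-treated controls.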
For the compound `CN(C)CC(CN(C)C)C(=O)/C=C/c1ccc(Cl)cc1Cl`, the growth inhibition is 15%.
On to `c1ccc2c(c1)ccn2CCc1c[nH]c2ccccc12`, for which the growth inhibition is -10%.
Consider `Cc1ccccc1NC(=O)c1c(C)oc2c1C(=O)c1ccccc1C2=O`, for which the growth inhibition was -10%.
On to `COc1ccc2nc3cccc([N+](=O)[O-])c3c(NCCNCCO)c2c1`, for which the growth inhibition was 78% (active).
Turning to `CCC(OC(C)=O)C1CC(C(C)C)CCC1C` (stereo unspecified), the growth inhibition is -7%.
The same measure, in the same setting: then `O=S(=O)(c1cccc(C(F)(F)F)c1)N1c2ccccc2-n2cccc2C1c1cccnc1` (stereo unspecified), with 18%.
On the same count and under the same terms, then `c1ccc(-c2cc(C3CO3)c3ccccc3n2)cc1` (stereo unspecified), with -1%; and `COc1ccc(/C=C2\SC(=S)N(/C=C3\C(=O)N(c4ccccc4)N=C3C)C2=O)cc1OC`, with -4%; and `CC1C(c2ccccc2)SC(=N)N1C` (stereo unspecified), with 12%.
Regarding `CC(/C=C/c1ccc([N+](=O)[O-])o1)=N/N1CC(CN2CCOCC2)OC1=O` (stereo unspecified), the growth inhibition is 22%.
Same read-out and setting: then `C=CC(C)(C)N1C(=O)C(C(C)=O)=C(O)C1Cc1c[nH]c2ccccc12` (stereo unspecified), with 18%; and `O=C1c2cccc3cccc(c23)C(=O)N1CCNCCN1C(=O)c2cccc3cccc(c23)C1=O`, with 5%; and `Cc1ccc([N+](=O)[O-])c2c(NCCC[N+](C)(C)[O-])c3ccccc3nc12`, with 6%.
As to `COC(=O)C(Cc1c[nH]c2ccccc12)N1CN(C)c2ccccc2C1=O` (stereo unspecified), the growth inhibition is -2%.
Same read-out and setting: then `O=C(/N=N/C(=O)Oc1ccccc1)Oc1ccccc1`, with -29%; and `COc1cc([C@@H]2c3cc4c(cc3[C@@H](NC(=O)NO)[C@H]3COC(=O)[C@H]23)OCO4)cc(OC)c1O`, with -2%; and `CC(C)OC(=O)NNc1cccc(Cl)c1`, with 27%.
Consider `CCC(=O)C1=C(O)c2cc(OC)ccc2CC1C(=O)OC` (stereo unspecified), for which the growth inhibition was -3%.
Turning to `O=S(=O)(NC1CCCC(c2ccccc2)C1)c1ccccc1` (stereo unspecified), the growth inhibition is -24%.
Turning to `COc1ccc2nc3cccc([N+](=O)[O-])c3c(NCCCCCC(=O)O)c2c1`, the growth inhibition was 95% (active).
With `CCO/C=C1\SC(=S)N(c2ccc(OCC)cc2)C1=O`, the growth inhibition is -7%.
Take `COc1cc(OC)c(CSCC(NC(=O)OCC2c3ccccc3-c3ccccc32)C(=O)O)c(OC)c1` (stereo unspecified): the growth inhibition was -4%.
With `COC(=O)c1ccccc1N=NNc1cccc(SC)c1`, the growth inhibition is 1%.
`CC1=NN(C(=O)c2ccccc2O)C(=O)/C1=C/c1ccco1`: the growth inhibition is 2%.
Consider `COc1ccccc1NC(=O)c1ccc(Cl)cc1`, for which the growth inhibition is 3%.
The same measure, in the same setting: then `N#CC1OB(O)c2ccccc21` (stereo unspecified), with -61%; and `O=C(NCCNCCNC(=O)c1cc(-c2ccccc2)nc2ccccc12)c1cc(-c2ccccc2)nc2ccccc12`, with 9%.
With `CCOP(=O)(OCC)/C(C#N)=C/c1cccc(Oc2ccccc2)c1`, the growth inhibition was 1%.
